The values below come from ChEMBL document CHEMBL1961873, “Compounds: GSK PKIS; Assays: Nanosyn kinase panel” (2012).

The target in assay [1] is Leukocyte tyrosine kinase receptor (Homo sapiens) (UniProt P29376). As to conditions: at 1 µM.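 Note: each value is the mean inhibition of LTK.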
Assay [2] deals with Tyrosine-protein kinase Lyn (Homo sapiens) (UniProt P07948). The conditions noted are these: at 0.1 µM.
Assay [3] shares this target. As to conditions: at 1 µM.
Assay [4] has the same target. The conditions noted are these: at 0.1 µM. This is another data set of the same source.
Assay [5] shares this target. As to conditions: at 1 µM. This is another data set of the same source.
In assay [6] the target is T1, Tyrosine-protein kinase Mer (Homo sapiens) (UniProt Q12866).
T1 sequence (whole entry): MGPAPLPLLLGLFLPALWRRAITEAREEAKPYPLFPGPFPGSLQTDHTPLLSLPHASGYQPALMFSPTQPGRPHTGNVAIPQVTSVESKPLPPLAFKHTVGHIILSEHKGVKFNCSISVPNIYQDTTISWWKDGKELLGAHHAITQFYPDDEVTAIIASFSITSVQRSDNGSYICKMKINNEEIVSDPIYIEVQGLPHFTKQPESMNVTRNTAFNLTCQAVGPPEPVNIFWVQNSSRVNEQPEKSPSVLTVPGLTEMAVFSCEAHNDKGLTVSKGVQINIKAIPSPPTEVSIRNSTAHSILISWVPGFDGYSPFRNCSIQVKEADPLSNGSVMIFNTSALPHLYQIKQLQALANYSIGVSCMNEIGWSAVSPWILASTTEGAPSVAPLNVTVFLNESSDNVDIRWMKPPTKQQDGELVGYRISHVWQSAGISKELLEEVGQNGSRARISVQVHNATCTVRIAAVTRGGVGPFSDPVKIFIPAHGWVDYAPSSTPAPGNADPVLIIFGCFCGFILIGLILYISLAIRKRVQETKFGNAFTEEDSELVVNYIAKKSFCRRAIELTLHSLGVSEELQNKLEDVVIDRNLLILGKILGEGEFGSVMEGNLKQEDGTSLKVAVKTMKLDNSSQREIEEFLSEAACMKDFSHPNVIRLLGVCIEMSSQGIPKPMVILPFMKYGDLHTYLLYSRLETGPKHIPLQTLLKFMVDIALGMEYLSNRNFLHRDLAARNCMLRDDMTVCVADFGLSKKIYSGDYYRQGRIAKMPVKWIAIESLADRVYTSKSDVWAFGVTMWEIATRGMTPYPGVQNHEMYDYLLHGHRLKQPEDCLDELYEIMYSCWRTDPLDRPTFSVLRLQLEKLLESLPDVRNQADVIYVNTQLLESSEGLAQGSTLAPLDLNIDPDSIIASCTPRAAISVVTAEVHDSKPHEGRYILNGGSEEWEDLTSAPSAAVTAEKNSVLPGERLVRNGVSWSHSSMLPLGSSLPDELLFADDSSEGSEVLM
As to conditions: at 0.1 µM.

Assay [7] has as its target T1, Tyrosine-protein kinase Mer (Homo sapiens). As to conditions: at 1 µM.
The target in assay [8] is Hepatocyte growth factor receptor (Homo sapiens) (UniProt P08581). As to conditions: at 0.1 µM.
Assay [9] has the same target. As to conditions: at 1 µM.
The target in assay [10] is T2, Muscle, skeletal receptor tyrosine-protein kinase (Homo sapiens) (UniProt O15146).
T2 sequence (whole entry): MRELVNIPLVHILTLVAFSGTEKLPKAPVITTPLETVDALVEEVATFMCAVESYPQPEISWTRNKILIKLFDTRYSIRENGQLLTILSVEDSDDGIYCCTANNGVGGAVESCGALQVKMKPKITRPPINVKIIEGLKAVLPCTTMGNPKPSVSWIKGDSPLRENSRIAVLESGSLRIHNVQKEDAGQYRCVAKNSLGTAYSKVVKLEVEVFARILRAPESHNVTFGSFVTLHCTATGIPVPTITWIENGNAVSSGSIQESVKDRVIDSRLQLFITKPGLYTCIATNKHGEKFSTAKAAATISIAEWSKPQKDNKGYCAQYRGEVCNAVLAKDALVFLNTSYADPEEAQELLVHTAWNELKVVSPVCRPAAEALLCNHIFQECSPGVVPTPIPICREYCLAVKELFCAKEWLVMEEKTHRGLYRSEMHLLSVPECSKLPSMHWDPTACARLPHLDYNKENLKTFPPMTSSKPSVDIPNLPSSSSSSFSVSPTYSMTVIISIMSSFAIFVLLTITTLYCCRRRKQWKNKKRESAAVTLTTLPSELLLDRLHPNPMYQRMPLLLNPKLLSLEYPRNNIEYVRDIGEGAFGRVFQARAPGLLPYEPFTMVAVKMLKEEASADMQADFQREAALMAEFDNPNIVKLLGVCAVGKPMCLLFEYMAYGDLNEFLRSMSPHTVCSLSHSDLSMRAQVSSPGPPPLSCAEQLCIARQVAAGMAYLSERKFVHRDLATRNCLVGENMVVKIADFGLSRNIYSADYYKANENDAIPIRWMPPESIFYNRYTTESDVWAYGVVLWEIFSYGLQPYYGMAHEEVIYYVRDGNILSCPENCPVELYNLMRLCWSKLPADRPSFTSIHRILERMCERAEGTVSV
The conditions noted are these: at 0.1 µM.

In assay [11] the target is T2, Muscle, skeletal receptor tyrosine-protein kinase (Homo sapiens). As to conditions: at 1 µM.
Assay [12] concerns the target Platelet-derived growth factor receptor alpha (Homo sapiens) (UniProt P16234). As to conditions: at 0.1 µM.
Assay [13] has the same target. The conditions noted are these: at 1 µM.
The subject of assay [14] is Platelet-derived growth factor receptor alpha (Homo sapiens), P16234 [D842V]. The conditions noted are these: at 0.1 µM.
Assay [15] has the same test system. As to conditions: at 1 µM.
Assay [16] concerns Platelet-derived growth factor receptor alpha (Homo sapiens), P16234 [T674I]. As to conditions: at 0.1 µM.
Assay [17] shares this test system. The conditions noted are these: at 1 µM.
Assay [18] deals with Platelet-derived growth factor receptor alpha (Homo sapiens), P16234 [V561D]. The conditions noted are these: at 0.1 µM.
The test system is the same in assay [19]. The conditions noted are these: at 1 µM.
For assay [20], the target named is Platelet-derived growth factor receptor beta (Homo sapiens) (UniProt P09619). As to conditions: at 0.1 µM.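 Note: reported value is the mean percent inhibition of the kinase.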
Chain of Platelet-derived growth factor receptor beta (Homo sapiens) (P09619 whole entry): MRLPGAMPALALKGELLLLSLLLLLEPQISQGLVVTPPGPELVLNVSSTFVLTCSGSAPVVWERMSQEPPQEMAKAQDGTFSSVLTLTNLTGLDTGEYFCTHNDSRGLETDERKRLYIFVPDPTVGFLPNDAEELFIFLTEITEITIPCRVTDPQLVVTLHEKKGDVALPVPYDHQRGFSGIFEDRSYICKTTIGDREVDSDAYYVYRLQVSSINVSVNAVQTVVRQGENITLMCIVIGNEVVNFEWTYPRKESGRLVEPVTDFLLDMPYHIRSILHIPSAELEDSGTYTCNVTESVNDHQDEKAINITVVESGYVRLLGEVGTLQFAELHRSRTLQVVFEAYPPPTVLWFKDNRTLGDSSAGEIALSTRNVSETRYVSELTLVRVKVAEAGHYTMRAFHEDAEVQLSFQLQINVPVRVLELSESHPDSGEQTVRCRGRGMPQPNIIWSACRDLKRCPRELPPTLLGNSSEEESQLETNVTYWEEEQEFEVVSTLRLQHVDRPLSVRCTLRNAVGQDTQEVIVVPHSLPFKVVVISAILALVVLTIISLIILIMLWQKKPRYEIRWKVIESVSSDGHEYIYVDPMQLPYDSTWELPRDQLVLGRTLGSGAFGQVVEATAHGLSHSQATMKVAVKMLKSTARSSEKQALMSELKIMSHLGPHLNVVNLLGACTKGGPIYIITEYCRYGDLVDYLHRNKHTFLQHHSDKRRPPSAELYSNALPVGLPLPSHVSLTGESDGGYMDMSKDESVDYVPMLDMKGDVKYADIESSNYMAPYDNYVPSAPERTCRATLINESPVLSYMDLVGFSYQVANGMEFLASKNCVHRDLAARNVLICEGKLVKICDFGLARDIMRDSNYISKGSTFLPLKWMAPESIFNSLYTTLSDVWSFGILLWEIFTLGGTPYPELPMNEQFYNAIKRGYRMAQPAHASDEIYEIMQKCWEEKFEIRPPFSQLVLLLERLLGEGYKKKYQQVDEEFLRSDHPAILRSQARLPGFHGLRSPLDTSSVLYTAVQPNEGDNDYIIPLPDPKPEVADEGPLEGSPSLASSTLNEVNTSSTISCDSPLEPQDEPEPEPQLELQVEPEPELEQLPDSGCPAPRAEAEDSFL

Chain of Leukocyte tyrosine kinase receptor (Homo sapiens) (P29376 whole entry): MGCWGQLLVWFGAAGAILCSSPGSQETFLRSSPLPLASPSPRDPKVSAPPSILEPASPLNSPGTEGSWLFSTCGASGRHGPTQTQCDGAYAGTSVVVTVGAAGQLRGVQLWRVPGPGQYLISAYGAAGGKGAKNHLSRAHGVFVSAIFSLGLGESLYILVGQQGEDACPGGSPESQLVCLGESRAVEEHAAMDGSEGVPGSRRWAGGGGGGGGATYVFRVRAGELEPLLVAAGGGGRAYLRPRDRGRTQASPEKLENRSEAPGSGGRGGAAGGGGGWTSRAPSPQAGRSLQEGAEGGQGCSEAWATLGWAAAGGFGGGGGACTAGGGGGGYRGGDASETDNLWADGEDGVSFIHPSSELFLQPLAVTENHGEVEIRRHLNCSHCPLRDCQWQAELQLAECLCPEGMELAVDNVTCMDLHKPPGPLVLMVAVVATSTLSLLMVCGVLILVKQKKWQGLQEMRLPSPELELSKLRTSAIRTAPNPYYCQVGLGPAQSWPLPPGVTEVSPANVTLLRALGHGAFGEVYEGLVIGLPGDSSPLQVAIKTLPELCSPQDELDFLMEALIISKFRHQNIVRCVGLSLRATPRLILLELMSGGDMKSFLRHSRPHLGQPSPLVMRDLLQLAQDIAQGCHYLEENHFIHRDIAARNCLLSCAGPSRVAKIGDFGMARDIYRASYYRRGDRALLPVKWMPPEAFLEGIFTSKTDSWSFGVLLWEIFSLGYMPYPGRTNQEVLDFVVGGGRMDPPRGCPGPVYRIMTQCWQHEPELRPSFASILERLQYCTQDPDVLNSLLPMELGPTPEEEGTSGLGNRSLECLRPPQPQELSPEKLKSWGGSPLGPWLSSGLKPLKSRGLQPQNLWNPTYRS
Chain of Platelet-derived growth factor receptor alpha (Homo sapiens) (P16234 whole entry): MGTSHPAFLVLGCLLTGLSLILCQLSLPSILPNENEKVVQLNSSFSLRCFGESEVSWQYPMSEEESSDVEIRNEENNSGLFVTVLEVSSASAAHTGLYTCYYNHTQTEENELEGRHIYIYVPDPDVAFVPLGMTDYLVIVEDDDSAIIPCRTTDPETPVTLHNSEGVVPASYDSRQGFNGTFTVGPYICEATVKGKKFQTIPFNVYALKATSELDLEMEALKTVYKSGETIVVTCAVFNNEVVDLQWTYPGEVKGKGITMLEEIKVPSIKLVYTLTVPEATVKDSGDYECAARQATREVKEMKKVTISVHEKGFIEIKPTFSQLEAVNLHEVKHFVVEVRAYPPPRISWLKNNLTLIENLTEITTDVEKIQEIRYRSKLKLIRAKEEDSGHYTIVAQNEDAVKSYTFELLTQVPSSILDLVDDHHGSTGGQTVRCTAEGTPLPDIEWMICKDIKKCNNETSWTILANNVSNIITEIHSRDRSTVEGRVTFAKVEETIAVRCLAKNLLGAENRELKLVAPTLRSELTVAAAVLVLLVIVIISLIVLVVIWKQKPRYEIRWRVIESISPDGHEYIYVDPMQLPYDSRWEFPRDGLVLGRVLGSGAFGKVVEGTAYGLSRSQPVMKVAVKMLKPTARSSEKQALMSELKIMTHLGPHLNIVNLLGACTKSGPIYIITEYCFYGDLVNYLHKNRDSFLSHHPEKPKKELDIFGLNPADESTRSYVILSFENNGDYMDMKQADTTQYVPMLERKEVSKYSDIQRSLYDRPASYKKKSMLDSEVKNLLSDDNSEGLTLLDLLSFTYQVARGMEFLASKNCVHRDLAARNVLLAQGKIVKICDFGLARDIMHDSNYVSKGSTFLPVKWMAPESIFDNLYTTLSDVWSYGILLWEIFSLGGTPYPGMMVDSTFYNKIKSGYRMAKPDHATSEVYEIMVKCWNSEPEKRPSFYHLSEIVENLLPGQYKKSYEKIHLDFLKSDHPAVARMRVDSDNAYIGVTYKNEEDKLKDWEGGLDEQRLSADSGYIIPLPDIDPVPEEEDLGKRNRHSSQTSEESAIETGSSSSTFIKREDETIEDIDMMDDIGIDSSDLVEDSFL
Chain of Platelet-derived growth factor receptor alpha (Homo sapiens), P16234 [T674I] (P16234 whole entry T674I): as the sequence (P16234 whole entry) above, with T674I counted along it
Chain of Tyrosine-protein kinase Lyn (Homo sapiens) (P07948 2-512 limits assumed): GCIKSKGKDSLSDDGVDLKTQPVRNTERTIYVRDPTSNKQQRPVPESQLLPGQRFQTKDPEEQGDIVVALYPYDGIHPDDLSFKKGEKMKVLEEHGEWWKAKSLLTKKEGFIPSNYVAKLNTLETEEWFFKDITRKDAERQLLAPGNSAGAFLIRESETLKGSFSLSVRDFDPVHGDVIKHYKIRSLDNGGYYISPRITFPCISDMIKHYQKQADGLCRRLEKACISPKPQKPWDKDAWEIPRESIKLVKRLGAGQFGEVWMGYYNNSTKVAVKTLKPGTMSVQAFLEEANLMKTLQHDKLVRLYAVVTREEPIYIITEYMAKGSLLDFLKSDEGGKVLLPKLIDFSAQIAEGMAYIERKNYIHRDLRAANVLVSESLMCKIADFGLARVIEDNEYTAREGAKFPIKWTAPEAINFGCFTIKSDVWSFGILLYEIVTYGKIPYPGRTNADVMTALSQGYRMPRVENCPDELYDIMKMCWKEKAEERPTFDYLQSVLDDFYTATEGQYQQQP

The term inhibition denotes the relative decrease from the control value, in per cent. With `Nc1nccc(-c2c(-c3ccc(F)cc3)ncn2C2CCC(O)CC2)n1` (stereo not given), the inhibition came out at 0.8% in [1]; 3.13% in assay [2]; 23.6% in [3]; 1.4% in assay [4]; 18% in assay [5]; 1.22% in assay [6]. Moreover, the inhibition in [7] was 7.13%; in assay [8] it was 0.14%; in assay [9], 3.65%; in [10], 0.79%; in [11], 4.37%; in [12] it was 2.63%. Further, the inhibition in assay [13] came out at 21.6%; in assay [14], 2.7%; in [15], 14.2%; in [16] it was 0.95%; in [17], 0.82%; in assay [18] it was 5.61%. Further, the inhibition in assay [19] stood at 21.1%; in assay [20], 5.21%.
For the compound `NC(=O)Cc1ccccc1Oc1nccc(-c2c(-c3ccc(F)cc3)ncn2C2CCNCC2)n1`, the inhibition in assay [1] came to 2.41%; in assay [2], 2.61%; in assay [3] it was 3.78%; in assay [4] it was 1.91%; in [5], 1.88%; in [6] it was 0.54%. For the same compound, the inhibition in assay [7] is 3.34%; in assay [8], 2.67%; in [9] it was 3.24%; in assay [10] it was 2.87%; in assay [11] it was 1.69%; in [12] it was 3.58%. Also, the inhibition in assay [13] was 7.12%; in assay [14], 0.37%; in assay [15], 0.79%; in assay [16], 3.6%; in [17], 2.14%; in [18], -0.19%. Also, the values for the inhibition in [19] and in assay [20] were 4.04% and 3.93%, respectively.
As to `COc1cc(Nc2ncc(-c3ccccc3)o2)cc(OC)c1OC`, the inhibition was found to be 1.47% in [1]; 7.48% in assay [2]; 47.8% in assay [3]; 5.8% in [4]; 46.5% in assay [5]; 3.23% in assay [6]. In addition, the inhibition in assay [7] came to 3.53%; in assay [8], 2.19%; in assay [9] it was 2.13%; in assay [10], 1.59%; in [11], 14.5%; in [12] it was 17.7%. In addition, the inhibition was determined as 69.6% in [13]; 9.16% in assay [14]; 43% in [15]; 27.4% in [16]; 77.7% in assay [17]; 35.7% in [18]. The inhibition in assay [19] stood at 76.1%; in [20], 23%.
For `COc1cc(Nc2ncc3c(C)nc(-c4cccc(Oc5ccccc5)c4)n3n2)cc(OC)c1OC`, the inhibition in assay [1] stood at 3.54%; in assay [2], 3.39%; in [3], 4.7%; in assay [4], 1.89%; in [5], 3.75%; in [6] it was 1.36%. The inhibition in assay [7] is 1.57%; in assay [8], 1.11%; in assay [9] it was -0.18%; in [10], 1.49%; in assay [11], 4.06%; in assay [12], 3.72%. The inhibition in [13] was found to be 10.5%; in [14], 2.21%; in assay [15], 5.9%; in assay [16] it was 1.26%; in assay [17] it was 1.96%; in assay [18] it was 1.43%. Also, the figures for the inhibition in [19] and in assay [20] were 9.34% and 0.58%, respectively.
Take `NCc1ccc(-n2c(-c3nonc3N)nc3cnccc32)cc1`: the inhibition in assay [1] was 5.03%; in [2], 6.22%; in [3], 5.56%; in assay [4] it was 4.38%; in assay [5] it was 2.34%; in assay [6], 1.5%. For the same compound, the inhibition in assay [7] stood at 5.54%; in assay [8], 5.16%; in assay [9], 9.91%; in [10] it was 6.42%; in [11], 8.78%; in assay [12], 10.2%. The inhibition in assay [13] was found to be 18%; in assay [14], 9%; in [15] it was 16.1%; in [16] it was 8.3%; in assay [17], 17.7%; in assay [18], 2.5%. Besides, the inhibition in [19] turned out to be 8.66%; in [20] it was 9.08%.
For `COc1cc2ncn(-c3cc(OCc4ccccc4C(F)(F)F)c(C(C)=O)s3)c2cc1OC`, the inhibition was 3.33% in assay [1]; 3.36% in [2]; 6.9% in assay [3]; 4.22% in assay [4]; 6.9% in assay [5]; -0.14% in assay [6]. Further, the inhibition was 4.1% in assay [7]; 1.74% in assay [8]; 13.5% in [9]; 2.48% in [10]; 3.03% in assay [11]; 10.4% in assay [12]. Moreover, the inhibition in [13] came to 31.8%; in [14], 3.21%; in [15], 13.8%; in assay [16], 5.42%; in assay [17], 13.4%; in [18], 3.99%. Moreover, the inhibition is 19.7% in assay [19] and 8.96% in assay [20].
With `O=C(Nc1n[nH]c2nc(-c3ccc(O)cc3)c(Br)cc12)C1CC1`, the inhibition in assay [1] was 91.6%; in [2] it was 9.57%; in assay [3] it was 16.2%; in assay [4], 6.94%; in [5] it was 13%; in assay [6], 1.7%. Further, the inhibition is 8.16% in [7]; 4.98% in assay [8]; 10.9% in assay [9]; 4.48% in [10]; 14% in assay [11]; 25.9% in [12]. Also, the inhibition in [13] amounted to 67.1%; in assay [14] it was 12.8%; in [15], 55.5%; in assay [16], 7.49%; in assay [17], 24.4%; in assay [18] it was 19.7%. The figures for the inhibition in assay [19] and in assay [20] were 64.6% and 12%, respectively.
